# Vaccinia inh: blocks a specific stage of Vaccinia orthopoxvirus infection; Vaccinia-infected cells, mCherry/Venus stage reporter fluorescence; hits give low values; activity change (mCherry), % (concentration not given with the values); actives 0.01% (n = 89,000); AID 1053133; in the data active means activity change below about -37%, passing the limit was not always enough; tested in A549 cells
# * = called active by the depositor. Shown is part of a subset that was picked to be rich in hits.
SMILES,Vaccinia inh
COc1ccccc1NC(=O)N1CC(=O)N2[C@@H](CO)[C@@H](c3ccc(C#CC(C)C)cc3)[C@@H]2C1,4
C[C@H](CO)N1C[C@H](C)[C@H](CN(C)C)Oc2cc(-c3ccccc3)ccc2S1(=O)=O,1
O=C(C[C@H]1CC[C@H]2[C@@H](COC[C@@H](O)CN2Cc2nccs2)O1)N1CCC(Cc2ccccc2)CC1,-21
O=C(C[C@@H]1CC[C@@H](NC(=O)Nc2ccc3c(c2)OCO3)[C@@H](CO)O1)NCc1ccc(Cl)cc1,0
Cc1ccc(S(=O)(=O)Nc2cccc3c2O[C@H](CN(C)Cc2ccccc2)[C@H](C)CN([C@H](C)CO)C3=O)cc1,-5
CC(C)NC(=O)N(C)C[C@@H]1Oc2c(NS(C)(=O)=O)cccc2C(=O)N([C@@H](C)CO)C[C@H]1C,4
C[C@@H]1CN([C@@H](C)CO)C(=O)Cc2cc(NS(C)(=O)=O)ccc2O[C@@H]1CN(C)S(=O)(=O)c1ccc(F)cc1,-1
CN1C(=O)c2cc(NC(=O)NC3CCCC3)ccc2OC[C@H]2O[C@H](CC(=O)NC3CCC3)CC[C@@H]21,8
CN(C)C(=O)c1ccc(-c2cccc(-c3nc(C(=O)NC4CCCC4)cc4c3[C@@H](CCO)N([S@](=O)C(C)(C)C)C4)c2)cc1,-17
CN(C)C(=O)c1ccc(-c2ccc3c(c2)[C@H]2[C@H](CCN2C(=O)c2ccccc2)[C@H](CO)N3)cc1,-9
COc1ccc2c3c([nH]c2c1)[C@H](CO)N(C(=O)Nc1ccc(F)cc1)CC31CN(S(=O)(=O)c2ccc(C)cc2)C1,15
COc1ccc(-c2cnc3c(c2)C(=O)N([C@@H](C)CO)C[C@H](C)[C@H](CN(C)C)O3)cc1,-7
Cc1ccc(S(=O)(=O)N(C)C[C@@H]2Oc3ncc(C#CC(C)(C)O)cc3C(=O)N([C@H](C)CO)C[C@@H]2C)cc1,29
CO[C@H]1CN(C)C(=O)c2ccc(NC(=O)c3ccc(F)cc3)cc2OC[C@H](C)N(C(=O)c2ccc(F)cc2)C[C@@H]1C,-87*
C[C@H]1CN([C@@H](C)CO)C(=O)c2cc(NC(=O)Cn3cnnn3)ccc2O[C@H]1CN(C)C(=O)Nc1ccccc1,11
CO[C@H]1CN(C)C(=O)c2ccc(NC(=O)Nc3cc(F)ccc3F)cc2OC[C@@H](C)N(C(=O)c2ccccn2)C[C@H]1C,16
CCNC(=O)c1cc2c(c(-c3cccc(-c4cccc(F)c4)c3)n1)[C@@H](CCO)N([S@](=O)C(C)(C)C)C2,-24
C[C@@H]1CN([C@H](C)CO)C(=O)c2cc(NC(=O)CCC(F)(F)F)ccc2O[C@H]1CN(C)Cc1ccccc1,0
C[C@@H]1CN([C@H](C)CO)C(=O)Cc2cc(N(C)C)ccc2O[C@H]1CN(C)S(=O)(=O)c1ccc(Cl)cc1,6
O=C(C[C@H]1CC[C@@H](NC(=O)Nc2cccc(F)c2)[C@@H](CO)O1)NCC1CC1,-10
C[C@@H](NC(=O)C[C@@H]1C[C@H]2c3cc(NC(=O)c4ccc5c(c4)OCO5)ccc3O[C@H]2[C@H](CO)O1)c1ccccc1,-11
CO[C@@H]1CN(C)C(=O)c2cc(NS(C)(=O)=O)ccc2OC[C@@H](C)N(CCC(F)(F)F)C[C@H]1C,-1
Cc1ccc(S(=O)(=O)N(C)C[C@H]2Oc3ccc(NS(=O)(=O)c4c(C)noc4C)cc3CC(=O)N([C@@H](C)CO)C[C@H]2C)cc1,-9
C[C@H](CO)N1C[C@H](C)[C@@H](CN(C)C(=O)CCC(F)(F)F)OCc2cnnn2CCCC1=O,13
OC[C@@H]1[C@H]2c3ccccc3NC[C@H]2N1CC1CCCCC1,1
SMILES,Vaccinia inh
COc1ccccc1-c1cccc(-c2nc(C(=O)N3CCN(C)CC3)cc3c2[C@@H](CCO)N([S@](=O)C(C)(C)C)C3)c1,-1
CN(C)C(=O)c1ccc(-c2cccc(-c3nc(C(=O)NCc4ccccc4)cc4c3[C@H](CCO)N([S@@](=O)C(C)(C)C)C4)c2)cc1,-24
Cc1noc(C)c1NC(=O)Nc1ccc2c(c1)C(=O)N([C@H](C)CO)C[C@@H](C)[C@H](CN(C)Cc1ccccc1)OCCCC[C@H](C)O2,21
COc1ccc(CNC(=O)C[C@H]2C[C@@H]3c4cc(N(C)C)ccc4O[C@@H]3[C@H](CO)O2)cc1,11
CS(=O)(=O)N1CC2(C1)[C@H](c1ccccc1)[C@@H](CO)N2CC1CCCC1,1
C/C=C/c1cnc2c(c1)C(=O)N([C@@H](C)CO)C[C@@H](C)[C@H](CN(C)C(=O)C1CCCCC1)O2,18
OC[C@H]1Nc2ccc(-c3ccccc3)cc2[C@H]2[C@@H]1CCN2Cc1ccc(F)cc1,-50*
COc1ccccc1-c1ccc2c(c1)[C@@H]1[C@@H](CCN1C(=O)C1CCOCC1)[C@H](CO)N2,-2
Cc1noc(C)c1NC(=O)N(C)C[C@H]1OCCCC[C@@H](C)Oc2ccc(NC(=O)Cc3ccccc3)cc2C(=O)N([C@H](C)CO)C[C@@H]1C,19
CN(C)C(=O)c1ccc(-c2ccc3c(c2)[C@H]2[C@H](CCN2Cc2ccc4c(c2)OCO4)[C@@H](CO)N3)cc1,-22
COc1ccc(S(=O)(=O)Nc2ccc3c(c2)C(=O)N([C@H](C)CO)C[C@@H](C)[C@@H](CN(C)S(=O)(=O)c2ccccc2)OCCCC[C@@H](C)O3)cc1,-25
C[C@H]1CN([C@@H](C)CO)C(=O)c2cccc(NC(=O)Nc3cccc4ccccc34)c2O[C@@H]1CN(C)S(=O)(=O)c1ccc(Cl)cc1,-2
C[C@@H]1CCCCO[C@H](CN(C)S(=O)(=O)c2ccc(F)cc2)[C@H](C)CN([C@@H](C)CO)C(=O)c2cc(NS(=O)(=O)c3cn(C)cn3)ccc2O1,8
COc1ccccc1C#Cc1ccc2c(c1)O[C@H](CN(C)Cc1ccccc1)[C@H](C)CN([C@H](C)CO)S2(=O)=O,-16
C[C@@H]1CN([C@H](C)CO)C(=O)c2cc(NC(=O)c3ccncc3)ccc2O[C@H]1CN(C)C(=O)Nc1ccc(F)cc1,1
CO[C@H]1CN(C)C(=O)c2cc(NC(=O)c3cccc(F)c3)ccc2OC[C@H](C)NC[C@@H]1C,-17
CN1CCN(C(=O)c2cc3c(c(-c4cccc(C#CCC5CCCC5)c4)n2)[C@@H](CCO)N(S(=O)C(C)(C)C)C3)CC1 (stereo partly drawn),-65*
COCC(=O)N(C)C[C@H]1Oc2cc(-c3cncnc3)ccc2S(=O)(=O)N([C@H](C)CO)C[C@@H]1C,18
Cc1ccc(S(=O)(=O)N(C)C[C@H]2Oc3cc(C#Cc4ccncc4)ccc3S(=O)(=O)N([C@@H](C)CO)C[C@H]2C)cc1,-46*
CN(C)C(=O)C[C@H]1C[C@H]2c3cc(NC(=O)Nc4ccc(F)cc4)ccc3O[C@H]2[C@H](CO)O1,5
C[C@@H]1CN([C@H](C)CO)C(=O)Cc2cc(NS(=O)(=O)c3ccc(F)cc3)ccc2O[C@@H]1CN(C)Cc1ccccc1,-20
COCC(=O)Nc1ccc2c(c1)C(=O)N(C)C[C@@H](OC)[C@H](C)CN(CC1CCCCC1)[C@@H](C)CO2,-16
CO[C@@H]1CN(C)C(=O)c2ccc(NC(=O)NC(C)C)cc2OC[C@H](C)N(C)C[C@@H]1C,18
CC(C)NC(=O)Nc1ccc2c(c1)CC(=O)N([C@@H](C)CO)C[C@H](C)[C@@H](CN(C)C(=O)NC(C)C)O2,10
C[C@@H]1CN([C@H](C)CO)S(=O)(=O)c2ccc(C3=CCCC3)cc2O[C@@H]1CN(C)CC1CCCCC1,-23
CCC(=O)Nc1ccc2c(c1)C(=O)N(C)C[C@H](OC)[C@H](C)CN(Cc1ccccc1F)[C@@H](C)CO2,-15
O=C(N[C@@H]1CC[C@@H](CCn2cc(C3(O)CCCC3)nn2)O[C@@H]1CO)C1CC1,-2
C[C@H]1CN([C@@H](C)CO)C(=O)c2cccc(NC(=O)c3ccncc3)c2O[C@@H]1CN(C)Cc1ccc(C(=O)Nc2ccccc2N)cc1,12
